# Pol kappa inh: blocks human DNA polymerase kappa activity | Q9UBT6 | purified Pol kappa, fluorescent DNA synthesis assay, 10 min | Potency, µM (series often up to 107 µM), for inactives: at the highest dose activity, negative = inhibition, usual class: inhibitors | hit rate 0.53% among 400,000 | AID 588579; also: % is scaled to controls: 0 for no effect and ±100 for the full control effect
#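 50 nM final substrate added after 15 min RT preincubation of 10 nM Pol kappa with compound; fluorescence read at 0 and 10 min.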
# POLH inh: blocks human DNA polymerase eta activity; hit rate 1.2% among 390,000; recombinant Pol eta, fluorescent DNA replication assay; AID 588591; Potency, µM (doses to about 114 µM), without a hit: at the top dose activity change, negative = inhibition, hits mostly inhibitors; also: % is scaled to controls: 0 for no effect and ±100 for the full control effect
#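 Pol eta (10 nM) was preincubated with compounds for 15 min at room temperature, after which fluorescent replication substrate (50 nM final) was added to start the reaction. Fluorescence was read kinetically at 0 and 10 min.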
# FEN1 inh: human FEN1 inhibition; P39748; Recombinant FEN1 flap cleavage, fluorescence, 15 min; Potency, µM (doses to about 114 µM), without a hit: at the highest dose activity change, negative = inhibition, actives largely listed as inhibitors; hit rate 0.35% among 390,000; also: % is scaled to controls: 0 for no effect and ±100 for the full control effect; nearly all actives have a fitted effect of over 65% in size
#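 Steps: FEN1 (10 nM) dispensed; compound added by pin tool; 15 min at room temperature; substrate added to 50 nM final; reads at 0 min and 15 min; data normalized and fitted (four-parameter Hill).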
# Pol iota inh: blocks human DNA polymerase iota activity | Pol iota fluorescent replication assay, 10 min | Q9UNA4 | hit rate 1% among 390,000 | Potency, µM (series often up to 115 µM), for inactives: top-dose activity, negative = inhibition, actives largely listed as inhibitors
#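 Fluorescent replication assay read twice, at 0 min and 10 min after adding 50 nM (final) substrate. Enzyme (10 nM) and compounds were first incubated 15 min at room temperature; enzyme-free buffer wells were negative controls.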
# Pol beta inh: blocks human DNA polymerase beta activity; P06746; Pol beta primer extension/strand displacement, fluorescence kinetic; Potency, µM (series often up to 114 µM), without a hit: at the top dose activity change, negative = inhibition, most hits filed as inhibitors; hit rate 1.3% among 340,000; AID 485314; also: % is scaled to controls: 0 for no effect and ±100 for the full control effect
#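 Values derive from four-parameter Hill fits of normalized kinetic data: reads at 0 and 10 min following addition of 50 nM substrate to 10 nM Pol beta preincubated 15 min with compound.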
# TDP1 inh: inhibitors of human tyrosyl-DNA phosphodiesterase TDP1; hit rate 0.28% among 350,000; Potency, µM (highest dose often 130 µM), without a hit: at the highest dose activity change, negative = inhibition, hits mostly inhibitors; Q9NUW8; recombinant TDP1, AlphaScreen DNA substrate cleavage; also: % is scaled to controls: 0 for no effect and ±100 for the full control effect; nearly all actives have a fitted effect of over 40% in size
# Target sequence (Q9NUW8 whole entry, looked up): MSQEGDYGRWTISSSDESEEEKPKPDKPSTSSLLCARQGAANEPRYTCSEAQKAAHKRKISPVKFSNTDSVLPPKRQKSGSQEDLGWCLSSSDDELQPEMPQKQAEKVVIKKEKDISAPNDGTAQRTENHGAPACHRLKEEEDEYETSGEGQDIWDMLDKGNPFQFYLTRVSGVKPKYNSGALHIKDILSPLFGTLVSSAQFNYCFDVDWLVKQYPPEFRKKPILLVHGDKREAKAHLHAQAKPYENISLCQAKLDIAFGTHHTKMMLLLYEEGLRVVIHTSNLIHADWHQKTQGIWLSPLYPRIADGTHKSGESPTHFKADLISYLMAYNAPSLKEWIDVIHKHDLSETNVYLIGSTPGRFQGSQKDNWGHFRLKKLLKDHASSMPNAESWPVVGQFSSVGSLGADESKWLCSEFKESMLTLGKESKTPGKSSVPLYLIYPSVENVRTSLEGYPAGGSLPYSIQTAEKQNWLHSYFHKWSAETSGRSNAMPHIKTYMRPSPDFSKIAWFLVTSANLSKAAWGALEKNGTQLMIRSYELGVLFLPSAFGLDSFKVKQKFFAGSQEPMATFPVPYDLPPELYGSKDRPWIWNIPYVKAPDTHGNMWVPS
#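 Recombinant human Tdp1 (E. coli-expressed, 1 nM final) preincubated with compounds 15 min at room temperature, then 5'-biotin/3'-phosphotyrosine-FITC DNA substrate (15 nM final) added for 5 min. AlphaScreen beads (10 ug/ml final) added 10 min; cleavage lowers signal.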
# * = called active by the depositor; ? = inconclusive; / = no result given; ! = not confirmed by another sample; [ ] = dose if it differs, or a comment. In the library only some 2.4% were active in any assay of this set; here they are far more common. Calls follow the shape of the dose curve; as a rule, active = well fitted curve in the direction sought with a large enough effect; inconclusive = small, poorly fitted or top-dose-only effect, or another doubt; inactive = no such curve, though single readings can be large; an effect the other way counts as inactive or inconclusive. Potency is read from the fitted curve at half-maximal effect.
SMILES,Pol kappa inh,POLH inh,FEN1 inh,Pol iota inh,Pol beta inh,TDP1 inh
CCCn1c(SCC(=O)Nc2nnc(-c3ccccc3)s2)nnc1-c1ccccn1,-9.7%,?,-12.7%,?,22.4µM*,-3.1%
O=C(Nc1ccccc1)c1ccccc1NS(=O)(=O)c1ccc(Cl)s1,-3.0%,-11.7%,-2.3%,2.8%,-21.7%,0.0%
Cc1cc(=O)c2c(O)cc(O)c(C)c2o1,-4.5%[60.1 µM],/,/,/,/,6.8%[56.1 µM]
CCCCOc1nnc(-c2ccc(OCC)cc2)c2ccccc12,9.6%,-4.3%,1.2%,11.8%,24.3%,/
NC(=O)c1c(NC(=O)CN2CCN(S(=O)(=O)c3ccccc3)CC2)sc2c1CCC2,?,?,-12.2%,12.6µM*,/,/
O=C(NCc1ccco1)c1sc(=S)n2c1[nH]c(=O)c1ccccc12,?,22.4µM*,?,?,50.1µM*,1.0%
Cc1nc(NCc2ccco2)c2c(C)c(C)sc2n1,-15.1%,-18.2%,2.8%,12.8%,0.2%,-6.1%
COc1ccc(Cn2c(SCc3ccc(C(=O)NC4CCCC4)cc3)nc3cccnc32)cc1,-19.0%,0.5%,21.7%,-27.0%,-29.9%,6.2%
O=C(N/N=C/c1ccc(Cl)c([N+](=O)[O-])c1)c1ccc2nc[nH]c2c1,-14.7%,?,?,-2.9%,39.8µM*,4.9%
Cc1ccc(C(=O)CSc2nccn2-c2ccccc2)cc1,-7.5%,-16.2%,-9.2%,-6.2%,56.2µM*,3.2%
Cc1cc(C)c(C)c(OCCn2ccnc2)c1,-1.6%,1.7%,-0.9%,89.6%,11.0%,7.3%
CN(C)CCCNc1cc(N2CCN(C)CC2)ncn1,-2.2%,/,13.9%,4.1%,/,/
O=C(CSc1ccccc1)Nc1ccc(C(=O)Nc2ccc(O)cc2)cc1,-9.8%,-3.1%,-12.3%,-18.6%,79.4µM*,5.4%
Cc1n[nH]c(C)c1Sc1ccccc1N=Cc1cc(Cl)cc([N+](=O)[O-])c1O,?,-12.1%,79.4µM*,25.1µM*,?,2.2%
CN(C)S(=O)(=O)c1ccc(C(=O)OCC(=O)c2csc(N3CCCCC3)n2)cc1,-36.5%,79.4µM*,0.5%,?,/,-6.6%
OCCNCCCOc1cccc(Cl)c1Cl,-6.0%[19.4 µM],/,/,/,/,16.6%[56.1 µM]
CCN(CC)c1ccc(C2C(C(N)=O)=C(C)Nc3nc(SCc4ccccc4Cl)nn32)cc1 (configuration not stated),-16.9%,3.3%,-7.3%,-1.4%,3.1%,8.8%
CCOc1ccc2c(c1)C(NC(C)=O)C(=O)N2CCN1CCOCC1 (configuration not stated),-9.7%,?,39.8µM*,?,-0.4%,/
CC1(S(=O)(=O)O)CC(=O)c2ccccc2C1=O (configuration not stated),-16.4%,?,?,6.31µM*,?,/
CC(C)(C)c1ccc(OCC(=O)NCc2ccco2)c(Br)c1,-23.1%,44.7µM*,-4.8%,?,?,3.3%
COc1cccc(OCC(=O)NNC(=O)c2ccc(-c3ccccc3)cc2)c1,-13.6%,-15.5%,10.2%,?,79.4µM*,2.0%
CCNc1nc(NCC)n2c(SCC(=O)Nc3ccc(CC)cc3)nnc2n1,-15.6%,3.0%,1.9%,65.4%,/,-6.7%
O=C1c2ccccc2C(=O)C2OC12 (configuration not stated),/,/,/,/,70.8µM*,/
COc1ccc(NC(=O)C2CCCN(S(=O)(=O)c3ccc4c(c3)CCCN4C(C)=O)C2)cc1 (configuration not stated),-16.5%,19.3%,14.5%,79.4µM*!,4.2%,1.2%
CN(Cc1ccccc1)S(=O)(=O)c1ccc2[nH]c(=O)ccc2c1,-17.4%,-8.5%,-8.0%,?,31.6µM*,/
CC(C)OCCCn1c(SCc2cccc(Br)c2)nc2c(sc3ccccc32)c1=O,-24.3%[60.1 µM],-5.2%,18.5%,-6.6%,-3.6%,-5.4%

# Screens: PubChem, National Center for Advancing Translational Sciences (NCATS)
